Inconclusive results are not listed. The source made the active and inactive calls. Calls follow the shape of the dose curve; as a rule, active = well fitted curve in the direction sought with a large enough effect; inconclusive = small, poorly fitted or top-dose-only effect, or another doubt; inactive = no such curve, though single readings can be large; an effect the other way counts as inactive or inconclusive.
What was measured:
[1] = MultiTox-Fluor Cytotoxicity Assay - LYMP1-001 - Dead Cells (AID 946)
Procedure, shortened: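 Cytotoxicity as increased dead-cell protease fluorescence (bis-AAF-R110, 485/520 nm), read 60 min after MultiTox-Fluor reagent. Human lymphoblastoid line exposed 16 h; Hill-fitted AC50, with DMSO as 0% and 15 uM tetraoctylammonium bromide as 100%.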

[2] = MultiTox-Fluor Cytotoxicity Assay - LYMP1-001 - Live Cells (AID 947)
[3] = Cell Viability - LYMP1-002 - Assay at 16 hr (AID 948); also: potency is read from the fitted curve at half-maximal effect
Procedure, shortened: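 Seed 2500 LYMP1-002 cells per well in complete medium and hold 5 hr at 37 C. Add compound across a concentration series and incubate 16 hr at 37 C. Add CellTiter-Glo, wait 30 min at room temperature, read luminescence.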

[4] = MultiTox-Fluor Cytotoxicity Assay - LYMP1-002 - Dead Cells (AID 960); also: nearly all actives have a fitted effect of over 60% in size
Procedure, shortened: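 Cells were plated, rested 5 hr, then treated with compound dilution series for 16 hr at 37 C. After adding substrate reagent and 60 min at room temperature, dead-cell protease fluorescence gave concentration-response curves fitted by the Hill equation.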

[5] = MultiTox-Fluor Cytotoxicity Assay - LYMP1-003 - Dead Cells (AID 961); also: nearly all actives have a fitted effect of over 70% in size; also: potency is read from the fitted curve at half-maximal effect
Procedure, shortened: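 Dead-cell protease release, detected as bis-AAF-R110 fluorescence at 485/520 nm, was measured in LYMP1-003 cells after 16 h compound treatment at 37 C. AC50 values came from Hill-modeled qHTS curves normalized to DMSO (0%) and 15 uM tetraoctylammonium bromide (100%).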

[6] = MultiTox-Fluor Cytotoxicity Assay - LYMP1-003 - Live Cells (AID 962);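 also: cells exposed to compound for 16 hours at 37 °C; cytotoxic hits lower the live-cell protease signal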
Procedure, shortened: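 Acute cytotoxicity is scored as a drop in live-cell protease activity in human lymphoblastoid LYMP1-003 cells after 16 hr compound exposure at 37 C. AC50 values come from Hill-equation modelling of concentration-response data.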

[7] = Cell Viability - LYMP1-003 - Assay at 24 hr (AID 963); also: potency is read from the fitted curve at half-maximal effect
Procedure, shortened: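 Cytotoxicity is scored as a concentration-dependent fall in ATP-linked luciferase signal in human lymphoblastoid LYMP1-003 cells treated 24 hr at 37 C in complete culture medium.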

[8] = Cell Viability - LYMP1-003 - Assay at 40 hr (AID 964); also: nearly all actives have a fitted effect of over 60% in size; also: potency is read from the fitted curve at half-maximal effect
Procedure, shortened: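 Luminescent ATP signal (CellTiter-Glo) served as the viability read-out after 40 hr compound treatment of human lymphoblastoid LYMP1-003 cells at 37 C. Decreases in ATP were fitted with the Hill equation to give AC50.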

[9] = Cell Viability - LYMP2-003 (AID 965);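 also: cells exposed to compounds for 24 h before reading; nearly all actives have a fitted effect of over 50% in size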; also: potency is read from the fitted curve at half-maximal effect
Procedure, shortened: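 Seed 2500 lymphoblastoid cells/well; incubate 5 hr, 37 C; add compounds; incubate 24 hr, 37 C; add CellTiter-Glo, 30 min RT; read luminescence. AC50 from Hill fit.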

[10] = Cell Viability - LYMP2-004 (AID 966); also: nearly all actives have a fitted effect of over 65% in size
Procedure, shortened: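 qHTS cytotoxicity: human lymphoblastoid line, 24 hr compound treatment, 37 C, complete medium. Viability read as cellular ATP via luciferase luminescence; tetraoctylammonium bromide served as positive control.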

[11] = Cell Viability - LYMP2-005 (AID 967);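 also: cells exposed to compound for 24 h at 37 °C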; also: potency is read from the fitted curve at half-maximal effect
Procedure, shortened: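 Acute cytotoxicity is scored as a concentration-dependent drop in intracellular ATP in human lymphoblastoid LYMP2-005 cells after 24 h compound treatment. ATP is quantified by luciferase luminescence, and AC50 is derived by Hill-equation modelling.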

[12] = Cell Viability - LYMP2-009 (AID 968);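 also: cells exposed to compound for 24 h at 37 °C; nearly all actives have a fitted effect of over 55% in size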; also: potency is read from the fitted curve at half-maximal effect
[13] = Cell Viability - LYMP2-011 (AID 969); also: nearly all actives have a fitted effect of over 60% in size; also: potency is read from the fitted curve at half-maximal effect
Procedure, shortened: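 In this qHTS cytotoxicity format, compounds are tested across concentrations on human lymphoblastoid cells in complete medium for 24 hours at 37 C. Viability is taken as cellular ATP measured by luciferase luminescence.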

[14] = Cell Viability - LYMP2-013 (AID 970);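 also: cells exposed to compound for 24 h at 37 °C; nearly all actives have a fitted effect of over 55% in size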; also: potency is read from the fitted curve at half-maximal effect
Procedure, shortened: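 Cytotoxicity is scored as a concentration-dependent drop in intracellular ATP in human lymphoblastoid cells after 24 hr compound exposure at 37 C. ATP is quantified by luciferase luminescence, and AC50 values come from Hill-equation modeling.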

[15] = Cell Viability - LYMP2-015 (AID 971); also: nearly all actives have a fitted effect of over 55% in size; also: potency is read from the fitted curve at half-maximal effect
Procedure, shortened: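 Cells are seeded at 2500 per well and incubated 5 hr at 37 C. Compounds are added across a concentration series for 24 hr at 37 C. CellTiter-Glo is added, and luminescence is read after 30 min at room temperature.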

Measured: Potency

CCCCO
inactive: all assays above

Cc1ccc(S(=O)(=O)O)cc1C
inactive: all assays above

CC(C)O
inactive: all assays above

CC1=CCC2CC1C2(C)C (configuration not stated)
inactive: all assays above

C/C=C/C=C/C(=O)O
inactive: all assays above

OB(O)O
not listed: [4]
inactive: all other assays above

c1ccc2ccccc2c1
inactive: all assays above

Oc1ccc(/C=C/c2cc(O)cc(O)c2)cc1
not listed: [8] | [11]
inactive: all other assays above

CC(C)(C)CC(C)(C)c1ccc(OCCO)cc1
inactive: all assays above

O=P(O)(O)O
not listed: [11]
inactive: all other assays above

O.O.O.O.O.O.O.O=S(=O)([O-])[O-].[Co+2]
inactive: [1] | [2] | [3] | [5] | [6] | [7] | [9] | [14]

Oc1cccc(O)c1O
not listed: [8] | [9] | [10] | [12]
inactive: all other assays above

O=c1n(CC2CO2)c(=O)n(CC2CO2)c(=O)n1CC1CO1 (configuration not stated)
active: [3] 39.8 µM | [5] 50.1 µM | [7] 39.8 µM | [8] 15.8 µM | [9] 31.6 µM | [11] 20 µM | [12] 39.8 µM | [13] 39.8 µM | [14] 50.1 µM | [15] 39.8 µM
inactive: [2] | [6]

C[C@H](CCC(=O)O)[C@H]1CC[C@H]2[C@@H]3[C@H](O)C[C@@H]4C[C@H](O)CC[C@]4(C)[C@H]3C[C@H](O)[C@]12C
inactive: all assays above

CCCCC
inactive: all assays above

NCCN
inactive: all assays above

OCl
inactive: all assays above

ClC(Cl)Cl
inactive: all assays above

COC(=O)c1ccccc1O
inactive: all assays above

— PubChem BioAssay (NCATS)
